Screening data as filed in PubChem BioAssay.
TIM10 inh = growth inhibitors of TIM10 yeast strain; S. cerevisiae TIM10 strain growth, BacTiter-Glo luminescence, 24 h; inhibition, % at 10 µM; 330,000 tested, 1.4% active;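 active = inhibition of 40% or more at the single tested concentration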;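 also: wild-type TIM10 isogenic control strain grown at permissive 25 °C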
V-ATPase pHluor = regulators of yeast V-ATPase proton transport | S. cerevisiae, pHLuorin cytosolic pH fluorescence | response, % at 10 µM | 350,000 tested, 0.37% active; in the data active = response mostly above about 7.3%, no sharp cut-off; inactive = mostly below about 5.4%; also: actives read high
tim10-1 inh = inhibits growth of tim10-1 mutant yeast; inhibition, % at 20 µM; 330,000 tested, 2.2% active; S. cerevisiae tim10-1 ts strain growth, BacTiter-Glo, 24 h;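 active = inhibition of at least 40%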;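 also: mutant grown at 25 °C; 0% = DMSO wells with yeast and 100% = wells holding no yeast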
NALP1 yeast inh = inhibitors of NALP1 inflammasome in yeast. 280,000 tested, 0.61% active. inhibition, % at 10 µM. S. cerevisiae NALP1/ASC/caspase-1 growth, X-gal OD620, 72 h. AID 2071; in the data active = inhibition mostly above about 24%, no sharp cut-off; inactive = mostly below about 32%
NALP3 yeast inh = inhibitors of NALP3 inflammasome in yeast; Yeast reconstituted NLRP3/ASC/caspase-1, beta-gal luminescence, 24 h; inhibition, % at 10 µM; 330,000 tested, 0.39% active;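 active = inhibition of 50% or more; inactive = inhibition below 50%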;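 also: plate controls were induced DMSO wells for no effect and uninduced yeast grown without galactose for full effect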
tim23-1 inh = tim23-1 yeast growth inhibition; S. cerevisiae tim23-1 growth, BacTiter-Glo luminescence, 24 h; inhibition, % at 20 µM; 330,000 tested, 1.3% active; AID 463212;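 active = growth inhibition of the mutant yeast at or above 50%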;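 also: temperature-sensitive mutant grown at 25 °C; plate controls were DMSO-treated mutant yeast for no effect and medium wells lacking yeast for full effect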
tim10-1 conf = tim10-1 yeast growth inhibition, confirmed; shares compounds with tim10-1 inh; S. cerevisiae tim10-1 ts strain growth, BacTiter-Glo, 24 h; inhibition, % at 20 µM; 7,400 tested, 56% active; AID 463213;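 active = inhibition of yeast growth at or above a set limit in either of two repeat tests at 20 µM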;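 also: tim10-1 mutant grown at permissive 25 °C to find synthetic lethal compounds; 0% = DMSO yeast wells and 100% = medium wells without yeast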
* marks the source's active call; other numbers are inactive results; · = not tested or not shown. Most compounds without a hit are left out; they make up all but 4.2% or so of the library.

SMILES	TIM10 inh	V-ATPase pHluor	tim10-1 inh	NALP1 yeast inh	NALP3 yeast inh	tim23-1 inh	tim10-1 conf
O=C(Nc1cc(C(F)(F)F)ccc1N1CCCC1)C1CC(=O)N(Cc2ccccc2)C1 (configuration not stated)	·	1	·	·	·	·	·
O=C(CN1C(=O)NC2(CCCCCC2)C1=O)NCc1ccccc1Cl	31	-1	4	·	9	15	·
CC(C)C[C@H](N)c1nnc(SCC(=O)Nc2ccc(Br)cc2)o1	16	-1	43*	30	0	2	-9
Cc1cccn2c(=O)c3cc(S(=O)(=O)c4ccc(Br)cc4)c(=N)n(C4CCCC4)c3nc12	-1	14	41*	-2	2	31	-10
O=[N+]([O-])c1cc(/C=N/O)ccc1Oc1ccccc1Cl	27	1	55*	25	20	33	42*
COc1ccccc1NC(=O)c1ccc(COc2ccccc2OC)o1	25	1	41*	3	10	25	3
NC(=S)Nc1ccc(Cl)c(Cl)c1	14	-3	11	·	14	8	·
CC1CCN(c2ccccc2NC(=S)NC(=O)C(C)(C)C)CC1	35	4	49*	34	25	44	33*
COc1ccc(/C=C(/NC(=O)c2ccco2)C(=O)N2CCCC2=O)cc1	-3	2	3	8	5	23	·
O=C(CSc1nnc(Nc2ccccc2)s1)NCC1CCCO1 (configuration not stated)	9	4	17	·	-7	20	·
CCCCCCC(=O)N(O)C1CC(=O)N(c2ccc(Cl)cc2)C1=O (configuration not stated)	12	1	24	-6	15	37	·
CC(C)(C)c1ccc(/C=N/NC(=S)NCc2ccccc2)cc1	3	5	-4	12	13	-2	·
C/C(=N\NC(=O)c1ccco1)c1cc2ccccc2o1	14	1	-4	22	10	17	·
CCC(Oc1ccccc1)C(=O)Nc1nnc(C)s1 (configuration not stated)	1	4	19	-1	1	-4	·
CC(C)[C@@H](CO)NS(=O)(=O)c1ccc(Br)cc1F	-15	0	1	·	·	21	·
CC(C)(C)C(=O)NCc1ccc(C(=O)CSc2nnc(-c3ccncc3)n2C2CC2)s1	-9	2	-16	·	21	-9	·
Cc1ccccc1C(=O)/C=C1/c2ccccc2CC(C)(C)N1C	32	-2	42*	-9	10	45	21
Cn1c(N)c(NC(=S)NC2CCCCC2)c(=O)n(C)c1=O	·	2	·	·	·	·	·
CC1CCN(C2=NC(=O)/C(=C/c3cccc(O)c3)S2)CC1	23	0	21	10	14	20	·
Oc1ccc(Cc2ccc(Cl)cc2)c(O)c1	11	2	24	3	-3	17	·
N#CC(C#N)=c1ccc2c(c1)NC1(CCCCC1)N=2	29	6	46*	-7	35	44	42*
COc1ccc(N2CCN(C(=O)COC(=O)Cc3c(F)cccc3Cl)CC2)cc1	16	0	45*	·	19	39	24
Cc1ccc(S(=O)(=O)N2CCC[C@H]2C(=O)OC(C)C(=O)Nc2ncc(Cl)cc2Cl)cc1 (some centres not stated)	14	0	41*	9	2	6	22
Cc1cc(Cl)c2oc(C(=O)N(C)C3CCOC3)c(C)c2c1 (configuration not stated)	-10	-2	41*	13	43	40	-10
Nc1sc(-c2ccccc2)c(Cc2ccccc2)c1C(=O)O	20	-12	53*	10	0	19	35*
SMILES	TIM10 inh	V-ATPase pHluor	tim10-1 inh	NALP1 yeast inh	NALP3 yeast inh	tim23-1 inh	tim10-1 conf
Cc1cc(C)nc(NN=C(c2ccccc2)c2ccccc2)n1	25	3	47*	31	18	42	24
COc1ccc(N/C(C)=C/C(=S)Nc2ccccc2)cc1	15	0	41*	9	-9	26	15
COc1ccc(-c2c(-c3cc(OC)cc(OC)c3)n(C)c3ccc(-c4ccc5[nH]ccc5c4)cc23)cc1	-7	-1	22	·	11	14	·
COc1ccc([N+](=O)[O-])cc1NCc1ccccc1	9	1	43*	9	-35	27	19
O=C(CC1C(=O)NCCN1Cc1cccc(Oc2ccccc2)c1)NCCCn1cccn1 (configuration not stated)	-5	-3	19	-10	6	13	·
C#CCOCCOCCOCCNc1nc(N2CCN(C(=O)CCCCCCCCCCNC(=O)[C@H](CCCCN)n3cc(CCO)nn3)CC2)nc(N2CCN(C(=O)CCCCCCCCCCNC(=O)[C@H](CCCN=C(N)N)n3cc(C[C@@H](C)CC)nn3)CC2)n1	6	-3	42*	·	16	50	28
N#Cc1c(NC(=O)c2ccc(Cn3cc(Br)cn3)o2)sc2c1CCCCCC2	27	-4	41*	27	19	27	32*
Cc1n[nH]c(=S)n1/N=C/c1cccc(OCc2ccccc2)c1	26	2	41*	2	26	37	28
COc1cc(C(=O)NCCCNC(=O)c2cc(OC)c(OC)c(OC)c2)cc(OC)c1OC	-11	1	-21	·	-10	-6	·
COc1ccc(S(=O)(=O)N2CCCCC2)cc1C(=O)N1CCCCCC1	3	0	12	1	14	13	·
CSc1ccccc1C(=O)NC1CCCN(c2ccc(C(F)(F)F)cn2)C1 (configuration not stated)	-7	4	43*	-17	21	24	3
COC(=O)c1ccc(N2C(=O)CC(N(C)CCc3ccc(OC)c(OC)c3)C2=O)cc1 (configuration not stated)	30	2	41*	3	28	38	44*
CC(=O)Cn1cnc2sc(-c3ccccc3)cc2c1=O	15	-3	11	4	16	10	·
CC1CCc2nc(NC(=O)c3ccco3)sc2C1 (configuration not stated)	39	1	45*	-4	7	18	31*
CO/N=C/c1ccc(Oc2ccc(C)cc2)c([N+](=O)[O-])c1	5	-3	4	19	28	16	·
O=C(CCSc1ccc(F)cc1)NNC(=O)c1ccccc1Cl	18	-2	13	·	14	23	·
Cc1ccc(NC(=O)Nc2cc(C(F)(F)F)c[nH]c2=O)cc1	9	0	-20	11	9	1	·
